# Reference: PubChem BioAssay (NCATS)
# Inconclusive results are not listed. Unmarked numbers belong to inactive results. Calls follow the shape of the dose curve; as a rule, active = well fitted activation curve with a large enough effect; inconclusive = small, poorly fitted or top-dose-only effect; inactive = no such curve, though single readings can be large or run the other way.
# Biological target: Cellular tumor antigen p53 (Homo sapiens) (UniProt P04637)
# Assay: Primary qHTS for small molecule compounds that upregulate eGFP-tagged delta133p53alpha (in N-terminal) cells. (AID 2060322);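 also: cells pre-induced with doxycycline then dosed without doxycycline; series mostly up to about 56 µM; 0% = DMSO vehicle and 100% = reference activator; nearly all actives have a fitted effect of over 75% in size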
# Conditions: NCI-H358 eGFP-delta133p53alpha fluorescence, 24 h; activation: hits give high values
# Procedure, shortened: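 NCI-H358 cells pre-induced 24 h with 10 ng/ml doxycycline for eGFP-delta133p53alpha, plated dox-free and exposed 24 h at 37C to titrated compounds. Fixed, Hoechst-stained; gated GFP peak intensity by laser scanning cytometry, normalized to DMSO (0%) and 57.5 uM 5-azacytidine (100%).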
# Sequence of Cellular tumor antigen p53 (Homo sapiens) (P04637 whole entry, looked up): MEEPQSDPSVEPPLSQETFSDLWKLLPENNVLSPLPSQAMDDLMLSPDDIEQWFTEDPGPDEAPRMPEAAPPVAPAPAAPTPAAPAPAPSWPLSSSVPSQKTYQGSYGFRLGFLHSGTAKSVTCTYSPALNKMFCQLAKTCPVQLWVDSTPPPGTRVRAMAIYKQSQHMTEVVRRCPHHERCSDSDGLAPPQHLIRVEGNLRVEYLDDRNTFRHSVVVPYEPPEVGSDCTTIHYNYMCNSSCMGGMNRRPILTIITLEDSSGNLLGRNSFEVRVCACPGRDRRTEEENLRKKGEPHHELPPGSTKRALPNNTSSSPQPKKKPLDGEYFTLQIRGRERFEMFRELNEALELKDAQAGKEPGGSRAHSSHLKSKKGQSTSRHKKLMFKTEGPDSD
row,SMILES,activation [%]
1,CC[C@H]1OC(=O)[C@H](C)C(=O)[C@H](C)[C@@H](OC2O[C@H](C)C[C@H](N(C)C)[C@H]2O)[C@@H](C)C[C@@H](C)C(=O)/C=C/[C@]1(C)O (stereo partly specified),-4.58
2,COC(=O)C1=CO[C@@H](O[C@@H]2O[C@H](CO)[C@@H](O)[C@H](O)[C@H]2O)[C@@H]2[C@@](C)(O)[C@@H](O)C[C@]12O,-2.29
3,COc1ccc(CCO[C@@H]2O[C@H](CO[C@@H]3OC[C@H](O)[C@H](O)[C@H]3O)[C@@H](O)[C@H](O)[C@H]2O)cc1,-20.6
4,CC(=O)O[C@@H]1[C@@H](CO)O[C@@](CO)(O[C@H]2O[C@H](COC(=O)/C=C/c3ccccc3)[C@@H](O)[C@H](O)[C@H]2O)[C@H]1O,2.29
5,Cc1cc(N2CCN(C(=O)Oc3ccc(-c4ccccc4)cn3)CC2)c2ccccc2n1,-10.3
6,CC1OC(OC2C(OC3C(O[C@H]4CC[C@@]5(C)C(CC[C@]6(C)C5C(=O)C=C5C7CC(C)(C)CC(O)[C@]7(C)CC[C@]56C)C4(C)C)OC(C(=O)O)C(O)C3O)OCC(O)C2O)C(O)C(O)C1O (stereo partly specified),2.29
7,Cc1cc(C(=O)N2Cc3cnn(C)c3Nc3ccccc32)ccc1CNC(=O)N1CCN(Cc2cc(O)cc(O)c2)CC1,-7.16
8,CCOC(=O)N1c2ccc(C(F)(F)F)cc2C(N(Cc2cc(C(F)(F)F)cc(C(F)(F)F)c2)C(=O)OC)CC1CC (stereo unspecified),-4.3
9,C=C1CC23CC1CCC2C12OC(=O)C(C)(C(O)CC1O)C2C3C(=O)O (stereo unspecified),-7.14
10,C[C@H]1CC[C@@]2(OC1)O[C@H]1CC3C4CC[C@H]5C[C@@H](O[C@@H]6O[C@H](CO)[C@H](O[C@@H]7O[C@H](CO)[C@@H](O)[C@H](O[C@@H]8OC[C@@H](O)[C@H](O)[C@H]8O)[C@H]7O[C@@H]7O[C@H](CO)[C@@H](O)[C@H](O)[C@H]7O)[C@H](O)[C@H]6O)[C@H](O)C[C@]5(C)C4=CC(=O)[C@]3(C)[C@H]1[C@@H]2C (stereo partly specified),6.11
11,COc1ccc(CN2C(=O)C(=O)c3cc(S(=O)(=O)N4CCC[C@H]4COc4cccnc4)ccc32)cc1,19.7
12,C=C[C@H]1[C@H](O[C@@H]2O[C@H](CO)[C@@H](O)[C@H](O)[C@H]2O)OC=C(C(=O)OC)[C@H]1CC(=O)O,-12.2
13,C[C@@H]1O[C@@H](O[C@H]2[C@H](OC(=O)[C@]34CCC(C)(C)C[C@H]3C3=CCC5[C@@]6(C)C[C@H](O)[C@H](O[C@@H]7O[C@H](CO)[C@@H](O)[C@H](O)[C@H]7O)[C@@](C)(CO)C6[C@H](O)C[C@@]5(C)[C@]3(C)CC4)OC[C@H](O)[C@@H]2O)[C@H](O)[C@H](O)[C@H]1O[C@@H]1OC[C@@H](O)[C@H](O[C@@H]2OC[C@](O)(CO)[C@H]2O)[C@H]1O (stereo partly specified),5.36
14,CC1CCC2(OC1)OC1CC3C4CC=C5CC(O)CC(O[C@@H]6OC[C@@H](O)[C@H](O)[C@H]6O)C5(C)C4CCC3(C)C1(O)C2C (stereo partly specified),16.8
15,C=CC(C)(O)CCC1C(C)(O)CCC2C(C)(C)CCCC21C (stereo unspecified),9.82
16,C=C(C)C1CCC2(C(=O)OC3OC(COC4OC(CO)C(O)C(O)C4O)C(OC4OC(C)C(O)C(O)C4O)C(O)C3O)CCC3(C(=O)O)C(CCC4C5(C)CCC(=O)C(C)(C)C5CCC43C)C12 (stereo unspecified),-8.4
